The record followed here is publication PMC5540273 (PLoS ONE, 2017).

Each structure is given as a SMILES string. Bounds are passed on as bounds.
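Further: kd values determined as follow-up on hits from a single-replicate KINOMEscan panel screen.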

One assay concerns BLK.
For `Cc1ccc(C(=O)Nc2ccc(Nc3ccnc4cc(-c5ccccn5)ccc34)cc2O)cc1.Cl` [GW440146], the Kd (as a rule, a measure of binding affinity in units of concentration) stood at 63 nM.

Molecule `Cl.NC(=O)c1cccc(Nc2nccc(Nc3ccc(Oc4cccc(Cl)c4)c(Cl)c3)n2)c1` [GW659008] displayed a Kd of 2600 nM. Against the preceding molecule, the Kd is about 41-fold higher. Regarding `COc1cc2nccc(Nc3ccc(NC(=O)c4ccc(C)cc4)c(O)c3)c2cc1OC.Cl` [GW440132], the Kd worked out at 230 nM.

The subject of a further assay is BRAF.
The molecule `COC(=O)c1c(-c2ccccc2)c2cc(C(=O)O)ccc2c(=O)n1Cc1ccccc1` showed a Kd of 50 nM. In other words, the double-digit nanomolar range. On the same count and under the same terms, to `CN(C)CCN(C)C(=O)c1cc(-c2ccncc2)c(-c2ccc(Cl)c(O)c2)o1.Cl.Cl` [SB-710397] belongs 45 nM; to `Cc1cccc(-c2nc(-c3ccc(S(C)(=O)=O)cc3)sc2-c2ccnc(NCCc3ccccc3)c2)c1`, 81 nM; to `COC(=O)c1c(-c2ccccc2)c2cc(OC)ccc2c(=O)n1Cc1ccccc1`, 61 nM. On the same count and under the same terms, for `Cl.O=C(Nc1cccc(-c2nn3ncccc3c2-c2ccnc(Nc3cccnc3)n2)c1)c1c(F)cccc1F` [GSK312879] the value was 62 nM. Regarding `CC(=O)Nc1nc2cnc(Nc3cc(NC(=O)c4cccc(CCC#N)c4)ccc3C)nc2s1`, the Kd was > 10000 nM.

Another assay has as its system BRSK1.
Turning to `Cc1ccc(NC(=O)Nc2cccc(Cl)c2)cc1-c1ccc(C(=O)Nc2ccncc2)cc1` [GSK1398468], the Kd was > 10000 nM. Consider `O=C(Nc1n[nH]c2nc(-c3nccs3)c(Br)cc12)C1CC1` [SB-742251], for which the Kd amounted to 230 nM. In other words, the sub-micromolar range. The same measure, in the same setting: to `CCn1c(-c2ccccn2)nc2cnccc21` [SB-736398] belongs > 10000 nM; to `CS(=O)(=O)c1ccc(-c2c(-c3ncn[nH]3)sc(N3CCOCC3)c2C#N)cc1`, > 10000 nM; to `Cc1ccc(NC(=O)Nc2cc(C(C)(C)C)nn2-c2ccccc2)cc1` [GSK1014915], > 10000 nM.

Molecule `O=C(Nc1n[nH]c2nc(-c3nccs3)c(Br)cc12)C1CCCC1` [SB-742609] displayed a Kd of 430 nM.

A further assay concerns BRSK2.
`COc1ccccc1CNC(=O)c1cc(C(=O)c2ccccc2C)c[nH]1` [GSK364507]: the Kd is > 10000 nM. In the case of `O=C(Nc1n[nH]c2nc(-c3nccs3)c(Br)cc12)C1CC1` [SB-742251], binding was characterised by a dissociation constant (Kd) of 140 nM. On the same count and under the same terms, to `O=C(Nc1n[nH]c2nc(-c3nccs3)c(Br)cc12)C1CCCC1` [SB-742609] belongs 330 nM.

A further assay has as its system CAMK1G.
As to `Cc1cc(-c2ccc3c(c2)CC[C@@H](N[C@@H](C)c2ccccc2)C3)cnc1N.Cl` [GW412617], the Kd is > 10000 nM.

Consider `CN1C(=O)C(Nc2ccc(Cl)c(C(=O)O)c2)=C(c2ccc(Cl)cc2)C1=O` [SB-404290], for which the dissociation constant (Kd) was > 10000 nM. With `Cc1cccc(-c2nc(C)cc(Nc3ccncc3)n2)n1` [GSK257997], the Kd was > 10000 nM. The same measure, in the same setting: to `O=C(Nc1n[nH]c2cc(-c3cccc(F)c3F)ccc12)C1CC1` [SB-733894] belongs > 10000 nM.

Another assay relates to T1, CDC2L1.
T1 construct: gene CDK11B
For `CS(=O)(=O)c1ccc(-c2nc3n(c2-c2ccncc2)CCC3)cc1` [SKF-105942], the Kd was > 10000 nM.

As for `Cc1cccc(-c2nc(C)cc(Nc3ccncc3)n2)n1` [GSK257997], the Kd is > 10000 nM.

Regarding `O=C(Nc1n[nH]c2nc(-c3nccs3)c(Br)cc12)C1CCCC1` [SB-742609], the Kd is > 10000 nM.

For the next assay, the system named is CDK9.
Turning to `CS(=O)(=O)c1ccc(-c2nc3n(c2-c2ccncc2)CCC3)cc1` [SKF-105942], the Kd was > 10000 nM. `Cc1cccc(-c2nc(C)cc(Nc3ccncc3)n2)n1` [GSK257997]: the Kd was > 10000 nM. `O=C(Nc1n[nH]c2nc(-c3nccs3)c(Br)cc12)C1CCCC1` [SB-742609] yielded a Kd of 2500 nM.
